# Assay results as given in PubChem BioAssay AID1159506 (National Center for Advancing Translational Sciences (NCATS), 2015).
# Over roughly 59,000 sequences, the read-out has its median near -0.00055; the lowest 2% begin near -2. The sample as a whole holds a higher share of the lowest values than the screen did.
# Assay: Identification of proteins required for the processing of the EWS-FLI1 nascent transcript;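 also: robust z of luciferase light less the median z of siRNAs with the same seed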
# Details: TC32 Ewing sarcoma NR0B1-luc vs CMV-luc (EWS-FLI1 target promoter against control promoter), 48 h; screened at 20 nM (by protocol)
# How it was run: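 Parallel TC32-NR0B1-luc and TC32-CMV-luc reverse transfections with 20 nM siRNA in RPMI-1640/10% FBS, luciferase measured 48 h later. Seed-adjusted z-scores from normalized, z-score-MAD transformed data; AllStars negative and siGL4 controls on each plate.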
row,Sequence,seed-corrected z-score
1,UCAAUAUCCAGACCUGGUG against SF3A1,-2.88
2,UUAUCGAUGUCUUCGUGCC against GCK,-0.301
3,UAUUUCUCGAUUAUCUUCA against ICA1L,-1.21
4,UUUCCGUACAUUGUGGUCC against ATP13A5,0.276
5,UGACAAAUCACUGUAUGUC against ZIM2,-0.582
6,UAGCCCUCACCAUAGAUGC against SYNGR2,0.181
7,UCCGAGAUGAGGUAUUAGG against PPIP5K2,0.207
8,UCUGUAACCUUGGUAAGGC against C10orf2,0.0621
9,UACAGUAAUAGUGAGGCAG against GYPB,2.32
10,AACGUAAUAAAAGUCUUGC against SERHL,0.571
11,UGUCAUAACAGCUCCGCGA against ELK1P1,-0.141
12,UUCAGGUGGACGAACAGCG against ADAMTS8,-0.634
13,UUCCGGUCAUAAUUCAGCC against PPFIA4,-0.228
14,AUGUGGACAACCUUCUUUG against RPS10P9,-1.14
15,AAUAAAAAUGACAGUUUCC against BTN2A2,0.474
16,UUAUUGGUUGUGACUUUCC against TSLP,0.686
17,UGAGUCAAUGAUGCGCUUC against SFN,2.54
18,UACAGGGACACCACCUUGC against BOK,-0.14
19,UCACGAAGAGUUGCAACUG against ALB,-3.99
20,AUCGUGAAGAGAUACUCCG against MAPKBP1,0.318
21,UUUCUUAGAAAUGAGGUGA against OVOL1,-0.287

row,Sequence,seed-corrected z-score
1,GAACGACUCAGAUCCCGGA against HCRT,-12.7
2,UUGACUAUAACCUGAAGCC against OTX2,-2.79
3,UCUCGUUCCACCAGAUCCG against OGFR,2.21
4,UUCAUGGUAGGAAAGGUCU against DXO,1.33
5,UUGAUCAACAUAAUCAAGC against ASB14,-0.125
6,UUAUUGGAGAGCACCUGGU against PADI3,0.0879
7,UUAAUUCCCGUGCCCUUGG against PON2,-3.2
8,UACUUGACUGAAAUGUCUC against ZNF829,-0.616
9,UUUUGAUGCUGUCUACAGG against METTL2B,-1.55
10,UUAUCUGUGAGAGCAAUUA against LOC728752,-1.23
11,UCUUAGUUUCCAACGAUCC against SZT2,-0.791
12,UUCGGGUCCACUGAUUUCC against CHMP4B,-1.35
13,UUUACGAAGUUUUUGAUAG against EML1,-0.287
14,AUAGUGCUCAUGAACAUGG against OR7G1,0.135
15,AACAGGACAAUUUUAGCAC against OR1L1,-2.6
16,UCAUGUACACUGCUAAUUC against SLC30A10,0.696
17,UCACUGUCAAUCAUGCGCU against CACNG1,-1.04
18,AAAGUUUCACUCUUUCUGG against TPT1P8,-0.645
19,UUUUGUGCCUGUGCCCUUG against SBK1,-0.47
20,ACAGAUGUCACACUCGAAG against ZNF581,0.251
21,UCACCUUCCGCUUCGACUU against FAM181B,2.19

row,Sequence,seed-corrected z-score
1,UCUUCUUCACGAGUUGAGG against GPRC5A,-0.133
2,UGACUAUUAAGAUAUGAAG against ZNF121,-2.14
3,UUUUCGAUUAAACCUUUUC against C17orf58,-0.0867
4,UGCAUGUCGGGAUAGUUGC against GRIN2D,0.123
5,UAUCUUUCCUGGUAUGUCA against LPCAT3,-0.533
6,UUCAGUUUAAAAUCGUUUC against CENPL,0.133
7,UCUGUUCCAAGGCACUAUC against NFE4,0.0636
8,UUGCAUGCAAUGGUGAGGC against S100A10,-1.4
9,UUAGGGCUUGGUAUAGAGG against ST18,0.568
10,AAGUCGAUCCAUAACAAUC against AK9,0.17
11,UUUGGGCUUAGCGGCUUUG against HIST1H1B,-2.05
12,UAUAUCUGCAACACGGUGG against SND1,0.153
13,UUUGUUCAAGGUUAAUCCC against LRRC27,0.333
14,UGCCGAACCACUUCCAGAG against TNRC18P2,-1.02
15,UCAGGAUCAAGCAUGUUCC against LOC645177,-0.115
16,AUCGAUCUAGUUUAAUUCC against DGKE,-0.537
17,AUGUUUUCGCUGGAGUUGG against SSBP4,0.9
18,UUAUGCUUAGGUAACUUGC against AADACL3,-3.87
19,UACAUUGAAGCCUAUGGUU against ARF5,0.767
20,UUGGGCAUAAUGGAAGCUG against EIF2B2,-1.39
21,UCUGGUAUCAGAAAGUUCG against BBS7,-0.128

row,Sequence,seed-corrected z-score
1,UUCGCCUCUUGUGCUAUCG against CFAP221,0.264
2,UUCGGAUAUAGAGGUAGGC against SNRNP200,-2.46
3,AGUUUCUCAAUGUCUGGGC against PAGR1,-3.83
4,UUAGCUUCAACGGUGUUAC against E2F8,-1.58
5,UUAUUGAUGCGUUGAUUUG against CCDC88C,0.00274
6,UGUUAUAGAAUGACGCACC against DNAH11,-0.639
7,UUAGCAUUCCUGGAAUCCG against EIF5B,-2.11
8,AGUGGAUACAUAGCUGUCU against ZBTB45,-0.6
9,UGGGAUUCAAGAUCUCCUC against NGEF,-3.75
10,UGUAGUAUAUGAUCGACCU against LOC728613,-11.7
11,GAUUUCUUCAGGUGCUCCU against PDLIM7,-0.372
12,UGCUGUAUAAUAUCCUUGC against GALNT3,0.503
13,UUCUUUAUCCUUAGUCCUC against NFATC2IP,-3.11
14,UGAAUAUCAAGUUAGAUCC against OR5AK2,0.308
15,UUUCAAUCCUGUAAGGGUC against CDC23,0.07
16,AAUCUUCCCAUUCUCGUCC against NAA10,0.136
17,UCCGGGUUCAGCAUGUCCA against ESPN,-0.679
18,UUCGUCCUUAUGCUCUUUC against HOXA7,0.383
19,UUCCUCUUCACCACGGUGU against CNNM3,-0.123
20,AACAUAAGAGAGACAAUGC against SYVN1,0.102
21,UUGAUGGAUAGUCAUCACG against RBMX,-0.224
